The whole screen tested about 310,000 compounds, of which about 14,000 (4.5%) showed an effect of 50% or more. Effects have a minus sign here. The sample as a whole holds a higher share of strong results than the screen did.
Target: human ether-à-go-go-related gene (hERG) potassium channel (human, UniProt Q12809)
Assay: primary screen, population patch clamp on CHO cells stably expressing hERG; higher = less effect of the substance
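Also: peak tail current of the secondary pulse compared with the same well before compound.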

human ether-à-go-go-related gene (hERG) potassium channel, sequence (Q12809 whole entry, looked up): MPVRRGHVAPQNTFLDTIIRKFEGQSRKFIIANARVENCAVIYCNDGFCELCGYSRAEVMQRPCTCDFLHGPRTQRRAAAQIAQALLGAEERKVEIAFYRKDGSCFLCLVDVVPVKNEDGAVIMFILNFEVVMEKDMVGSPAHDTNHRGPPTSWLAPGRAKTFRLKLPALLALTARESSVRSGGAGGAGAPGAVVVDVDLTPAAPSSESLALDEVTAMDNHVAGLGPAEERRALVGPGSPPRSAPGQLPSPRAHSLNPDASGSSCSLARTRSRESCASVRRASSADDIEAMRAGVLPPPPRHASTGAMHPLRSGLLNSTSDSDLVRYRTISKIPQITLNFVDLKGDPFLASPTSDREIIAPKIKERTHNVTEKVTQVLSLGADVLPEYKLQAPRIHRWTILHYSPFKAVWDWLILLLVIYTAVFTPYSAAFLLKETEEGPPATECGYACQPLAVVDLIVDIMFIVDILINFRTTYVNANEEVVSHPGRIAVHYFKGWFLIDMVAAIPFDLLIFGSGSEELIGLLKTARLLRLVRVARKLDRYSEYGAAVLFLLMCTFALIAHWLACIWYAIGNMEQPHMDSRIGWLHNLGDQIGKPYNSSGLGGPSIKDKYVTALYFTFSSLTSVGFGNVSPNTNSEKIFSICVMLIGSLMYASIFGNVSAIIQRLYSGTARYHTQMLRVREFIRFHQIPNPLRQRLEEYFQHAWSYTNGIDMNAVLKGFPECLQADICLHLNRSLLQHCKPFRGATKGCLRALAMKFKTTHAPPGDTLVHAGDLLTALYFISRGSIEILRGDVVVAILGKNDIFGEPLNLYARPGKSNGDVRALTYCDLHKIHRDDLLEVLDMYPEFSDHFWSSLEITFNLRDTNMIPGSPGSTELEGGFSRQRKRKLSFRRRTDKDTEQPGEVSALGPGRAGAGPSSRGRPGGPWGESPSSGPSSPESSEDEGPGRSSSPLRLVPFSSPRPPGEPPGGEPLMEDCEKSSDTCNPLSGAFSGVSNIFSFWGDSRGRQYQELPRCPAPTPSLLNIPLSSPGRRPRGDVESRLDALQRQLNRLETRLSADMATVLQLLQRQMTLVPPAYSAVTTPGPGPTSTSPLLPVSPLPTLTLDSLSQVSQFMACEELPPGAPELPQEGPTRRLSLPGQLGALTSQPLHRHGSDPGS

SMILES | hERG current change (%, negative = inhibition) at 10uM [%]
CCN(C(=O)COC(=O)c1ccc(OC)c(S(=O)(=O)N(C)Cc2ccccc2)c1)C1CCS(=O)(=O)C1 (stereo not drawn) | -30.9
Cc1ccc(C(=O)C(C)OC(=O)Cn2cnc3c2c(=O)n(C)c(=O)n3C)cc1 (stereo not drawn) | -0.153
COc1ccc(C(=O)C2CCCN(Cc3cccn3-c3ccc(Cl)cn3)C2)c(OC)c1 (stereo not drawn) | -76
Cc1cccc(CN2CCc3c(OCC(=O)NCc4ccco4)cccc3C2=O)c1 | -51.2
O=C(COc1cc2oc(=O)c3c(c2cc1Cl)CCC3)NCC1CCC(C(=O)O)CC1 (stereo not drawn) | 5.36
Cc1ccc(C)c(SCC(=O)NNC(=O)c2csc(N3CCOCC3)n2)c1 | -55.1
COc1ccc(CCNC(=S)NC2CCN(Cc3ccccc3)CC2)cc1 | -36.9
COC(=O)CSc1nn(-c2ccc(F)cc2)c(=S)s1 | -2.71
Cc1cc(NC(=O)CSc2nc(-c3cccs3)nc3ccccc23)no1 | 14.7
COC(=O)c1sc(-c2ccc(Cl)cc2)cc1N | -37.1
COc1ccc(C)cc1NC(=O)NC1CCCCCCC1 | 21
CCc1nc(N(CC)CC)c2oc3ccccc3c2n1.Cl | -21.1
CCOc1ccc(S(=O)(=O)N2CCOCC2)cc1NS(=O)(=O)c1ccc(OC)c([N+](=O)[O-])c1 | -41.7
O=c1ccc(-c2ccc(S(=O)(=O)N3CCN(c4cccc(Cl)c4)CC3)o2)n[nH]1 | 10
Cc1nc2cc(C)c(C)cc2s1 | 15.7
CSc1nc(N)c(C(=O)Nc2ccc([N+](=O)[O-])cc2)s1 | -12.3
CC(=O)N1CCN(c2ccc(NC(=O)c3ccc([N+](=O)[O-])o3)cc2Cl)CC1 | -50
COc1cccc(C(=O)Nc2c(C)n[nH]c2C)c1 | -0.143
O=C(/C=C/c1ccc(Br)cc1)NC1CCCCCC1 | -4.17
CCOC(=O)CNC(=O)CSc1nnc(-c2ccco2)n1Cc1ccco1 | 10.4
c1csc(Cn2nnnc2CN2CCN(c3nc4ccccc4s3)CC2)c1 | -46
CCOC(=O)N1CCC(=NNc2ccc(S(=O)(=O)N3CCOCC3)cc2[N+](=O)[O-])CC1 | -61.3
COc1ccccc1N1CCN(C(=O)CNC(=O)c2cn(-c3ccccc3OC)c(=O)c3ccccc23)CC1 | -15.6

SMILES | hERG current change (%, negative = inhibition) at 10uM [%]
COc1ccc(/C=N/NC(=O)Cc2csc(Nc3cccc(C(F)(F)F)c3)n2)cc1C | 10.7
Cc1ccc(C)c(N2CCN(CCCNC(=O)Cn3cc4c(n3)CCC(C)C4)CC2)c1 (stereo not drawn) | -63.4
CN1CCc2nc3sc(C(=O)NC4CC4)c(N)c3cc2C1 | 9.22
CCn1c(N2CCN(S(=O)(=O)c3ccc(Cl)cc3)CC2)nc2ccccc21 | -48.4
CCc1cccc(C)c1NC(=S)N(CCCN1CCN(C)CC1)Cc1cccs1 | -30.9
Cc1nnc(SCC(=O)Nc2ccc3c(c2)OCCO3)s1 | 16.9
COc1ccc(Br)cc1S(=O)(=O)N(CC(=O)N1CCN(C)CC1)c1ccccc1 | -22.6
CC(=O)N1CCC(N(C(=O)Nc2ccc(C)c(C)c2)C2CCCC2)CC1 | -31.2
CCCCCC(=O)Nc1cccc(C2=NOC3(C2)C[C@H](C(N)=O)N(C(=O)CCCCC)C3)c1 (stereo partly drawn) | -70.7
Cc1c(NC(=O)c2ccc([N+](=O)[O-])o2)cccc1-c1nc2ncccc2o1 | -11.8
Cc1ccc(C(=O)N2CCCC(c3nc4c(nnn4Cc4ccccc4)c(=O)[nH]3)C2)cc1 (stereo not drawn) | -62.4
Cc1ccc(SCC(=O)NCCCN2CCOCC2)cc1 | 15
O=C(O)CCC(NC(=O)c1cncc(O)c1)C(=O)O (stereo not drawn) | -4.94
O=C(Nc1ccnn1C1CCN(Cc2ccc(CO)o2)CC1)c1ccccc1 | 1.16
COc1ccc(-c2nn(CCC#N)cc2C(=O)Nc2cccc([N+](=O)[O-])c2)cc1OC | -57.9
CCN1CCN(CCNC(=O)Cn2c(=O)c3cccn3c3ccc(F)cc32)CC1 | -2.61
COc1ccc(C(=O)N/C(=C\c2ccccc2)C(=O)Nc2ccccc2C(=O)O)cc1 | 11.3
Cc1ccc2c(c1)nnn2C1CCN(CC(=O)NNC(=O)c2ccco2)CC1 | 37.1
COC(=O)c1nn(-c2cccc(Cl)c2)ccc1=O | 6.98
CCCCCCNC(=O)CCc1nc2cccnc2n1Cc1ccc(OC)cc1 | -63.6
CC(=O)Nc1ccc(S(=O)(=O)N2CCN(Cc3ccncc3)CC2)cc1 | -8.67
COc1ccc(/C=C(/NC(=O)c2ccc(OC)c(OC)c2)C(=O)NCCCn2ccnc2)cc1 | 11.5
CCn1c2ccccc2c2cnc(N=CN(C)C)c(C#N)c21 | -24

SMILES | hERG current change (%, negative = inhibition) at 10uM [%]
O=C(C1CCCN1S(=O)(=O)c1cccc2cccnc12)N1CCN(c2ccccc2)CC1 (stereo not drawn) | -45
COC(=O)c1c(NC(=O)/C=C/c2ccco2)sc2c1CCC2 | 17.6
O=C(O)c1ccccc1C(=O)c1ccc(N2CCCC2)c([N+](=O)[O-])c1 | 13.8
C/C=C(/C)C(=O)O[C@@H]1[C@H](OC(=O)C=C(C)C)c2c(ccc3ccc(=O)oc23)OC1(C)C | -0.258
O=C(/C=C/c1cccc([N+](=O)[O-])c1)N1CCN(c2ccccn2)CC1 | -41.2
CSc1ccc(CN2CCN(CC=C(C)C)C(CCO)C2)cc1 (stereo not drawn) | -46.2
CC(C)(C)OC(=O)N1CCC(CNC(=O)c2cccs2)CC1 | 10.9
O=C(O)c1cccc2c(/C=N/Nc3ccccn3)c[nH]c12 | -1.13
Cc1cccc(OCC(O)CN2CCN(S(=O)(=O)c3ccc(C)cc3C)CC2)c1 (stereo not drawn) | -17.5
Cc1nc(N2CCN(c3ccccn3)CC2)c2c(C)c(C(=O)Nc3ccc(F)cc3Cl)sc2n1 | -41.6
CC1(C(=O)N2CCOCC2)CCCCC1 | 11.6
COc1cc(/C=N/NC(=O)c2csc3c2CCCC3)ccc1OCCN1CCOCC1 | -31.9
CC1CCCC(NC(=S)Nc2cccc(S(=O)(=O)N(C)C)c2)C1C (stereo not drawn) | 13.7
COc1ccc(-c2nc(-c3ccncc3)no2)cc1 | 10.5
c1ccc(-c2noc(-c3ccccc3-c3ccccc3)n2)cc1 | 5.26
CCN(c1ccccc1)S(=O)(=O)c1ccc(C(=O)N(CCCN(C)C)c2nc3c(C)cccc3s2)cc1.Cl | -34.7
COc1ccccc1N1CCN(CC(=O)Nc2cccc(F)c2)CC1 | -28.1
Cc1c(C)c2ccc(OC(C)C(=O)N3CC[C@@]4(O)CCCC[C@H]4C3)cc2oc1=O (stereo partly drawn) | -11.2
Cc1oncc1C(=O)NC(C)C | -3.53
Cc1ccc2c(CC(=O)Nc3ccc(N4CCN(C)CC4)cc3C)coc2c1 | -72.8
O=C1Nc2ccc(Br)cc2C12NNc1ccccc1O2 (stereo not drawn) | 23.9
Cc1ccc2c(c1)C(c1ccccc1)N(C(=O)c1ccccc1[N+](=O)[O-])CC(=O)N2 (stereo not drawn) | -40.5
CCn1c(C)c(C(C)=O)c(N2CCN(c3cccc(Cl)c3)CC2)nc1=S | -27.6

SMILES | hERG current change (%, negative = inhibition) at 10uM [%]
CC(C)CCn1c(=O)c2ccccc2n2c(=S)[nH]nc12 | 18.2
COCCn1c(SCC(=O)NC2CCCC2)nc2cccnc21 | 17.1
O=C(c1cccs1)N1CCN(C2CCN(Cc3ccccc3)CC2)CC1 | -64.3
COC(=O)c1c(C)[nH]c(C)c1-c1ccccc1 | -5.37
O=C(CN1CCc2ccccc2C1)NCC(=O)Nc1ccc(F)cc1 | 13.5
CCC(=O)Nc1ccc(NC(=S)NC(=O)c2cc3ccccc3o2)cc1 | 7.15
O=C(CN1CCN(S(=O)(=O)c2ccccc2[N+](=O)[O-])CC1)NC(=O)NCc1ccco1 | -5.96
COc1cc(/C=N\NC(=O)c2ccc(C)nc2)ccc1OC(=O)c1cccc(F)c1 | -8.51
O=S(=O)(c1cccc(C(F)(F)F)c1)N1CCC(CO)(CCCc2ccccc2)CC1 | -6.59
O=[N+]([O-])c1ccc(Oc2ccc(Oc3ccc(C(F)(F)F)cn3)cc2)nc1 | -1.44
CCCc1ccc(S(=O)(=O)N/N=C\c2ccc3c(c2)OCO3)cc1 | -0.771
O=c1c2cc(NC(=S)NC3CCCC3)ccc2nc2n1CCCCC2 | -59.6
Cn1c(SCC(=O)N2CCCCC2)nc2cccnc21 | 22.2
CCC[n+]1c2ccccc2cc2ccccc21.[I-] | 23.7
CCOc1ccccc1-n1c(SCC(=O)NC(C)(C)C)nnc1-c1ccoc1C | 1.75
CSc1ccccc1NC(=S)N/N=C/c1cccn1Cc1ccc(F)cc1 | -6.67
CN(C)c1cccc(C(=O)N2CCCC(C(=O)c3cc(F)ccc3F)C2)c1 (stereo not drawn) | 0.21
Cn1c(=O)c2c(SCc3cccnc3)nc(CC(C)(C)C)nc2n(C)c1=O | -59.6
CC1(C)Cc2c(cnn2-c2ccc(F)cc2)C(NC(=O)CCn2cncn2)C1 (stereo not drawn) | -69.1
CCOC(=O)CCNC(=O)N1CCCC(C(=O)c2ccc3c(c2)OCO3)C1 (stereo not drawn) | 2.31
CCN(CC)S(=O)(=O)c1ccc(/C=C/C(=O)Nc2c(C)n(C)n(-c3ccccc3)c2=O)cc1 | 19.4

Source: PMC4336329 (PLoS ONE, 2015)
